In PubChem BioAssay AID1159580 (chemical genetic matrix, 2015):
In all, about 5,500 compounds went through this assay and about 2,000 (36%) were called active. Not shown: some 18% with an inconclusive outcome. No stated cut-off is given here; in the data, active means normalized growth mostly below about 0.91 (no sharp cut-off); inconclusive means no clear call, values can overlap the other calls; inactive means mostly above about 0.92. The list shows a part of the results.

Experiment: chemical genetic growth profiling, strain panel (AID 1159580);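 further: tested at 20 µM; growth read once vehicle control cultures reached saturation at 30 °C; 1 = growth at the plate median or of vehicle wells; lower values mean less growth of the strain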
Conditions: S. cerevisiae deletion strains, growth OD

Measured: normalized growth

CC(=O)OC1CC[C@@]2(C)C(CCC3C2CC[C@]2(C)C(C4=CC(=O)OC4)C(OC(C)=O)CC32O)C1 (stereo not given in full)
inactive: locus YAL013W, strain DEP1, hits give low values 0.988 | locus YAL021C, strain ccr4, hits give low values 0.989 | locus YAL026C, strain drs2, hits give low values 0.979 | locus YAL030W, strain snc1, hits give low values 0.998 | locus YBL061C, strain skt5, hits give low values 0.994 | locus YBR009C, strain hhf1, hits give low values 1 | locus YBR023C, strain chs3, hits give low values 0.995 | locus YBR171W, strain sec66, hits give low values 0.987 | locus YBR229C, strain ROT2, hits give low values 0.997 | locus YBR231C, strain swc5, hits give low values 0.979 | locus YBR279W, strain paf1, hits give low values 0.984 | locus YCL011C, strain gbp2, hits give low values 0.972 | locus YCL016C, strain dcc1, hits give low values 0.971 | locus YCL029C, strain bik1, hits give low values 1.01 | locus YCL069W, strain vba3, hits give low values 0.999 | locus YCR088W, strain abp1, hits give low values 0.999 | locus YDL005C, strain med2, hits give low values 0.972 | locus YDL035C, strain GPR1, hits give low values 1.01 | locus YDL040C, strain nat1, hits give low values 0.99 | locus YDL074C, strain BRE1, hits give low values 0.972 | locus YDL101C, strain DUN1, hits give low values 1 | locus YDL134C, strain PPH21, hits give low values 1.03 | locus YDL185W, strain tfp1, hits give low values 1.02 | locus YDL192W, strain arf1, hits give low values 1 | locus YDR001C, strain nth1, hits give low values 0.986 | locus YDR069C, strain doa4, hits give low values 0.942 | locus YDR101C, strain arx1, hits give low values 1.01 | locus YDR137W, strain rgp1, hits give low values 0.986 | locus YDR159W, strain sac3, hits give low values 1.03 | locus YDR162C, strain NBP2, hits give low values 1 | locus YDR195W, strain ref2 0.951 | locus YDR297W, strain sur2, hits give low values 0.989 | locus YDR318W, strain mcm21, hits give low values 0.992 | locus YDR334W, strain swr1, hits give low values 0.976 | locus YDR335W, strain msn5, hits give low values 0.978 | locus YDR388W, hits give low values 1.01 | locus YDR392W, strain spt3, hits give low values 1.01 | locus YDR502C, strain sam2, hits give low values 0.994 | locus YEL003W, strain gim4, hits give low values 0.988 | locus YEL037C, strain rad23, hits give low values 0.997 | locus YEL061C, strain CIN8 (second series), hits give low values 0.985 | locus YEL061C, strain CIN8, hits give low values 0.997 | locus YER015W, strain faa2, hits give low values 0.983 | locus YER016W, strain bim1, hits give low values 0.965 | locus YER110C, hits give low values 1.01 | locus YER111C, strain swi4, hits give low values 0.978 | locus YER155C, strain BEM2 (second series), hits give low values 1.01 | locus YER155C, strain BEM2, hits give low values 0.996 | locus YER167W, strain BCK2, hits give low values 0.997 | locus YFR010W, strain ubp6, hits give low values 1 | locus YGL078C, strain dbp3, hits give low values 1 | locus YGL086W, strain mad1, hits give low values 1 | locus YGL167C, strain pmr1, hits give low values 0.982 | locus YGL173C, strain kem1, hits give low values 0.987 | locus YGL227W, strain vid30, hits give low values 0.98 | locus YGL240W, strain doc1, hits give low values 0.99 | locus YGL248W, strain PDE1, hits give low values 0.995 | locus YGL253W, strain hxk2, hits give low values 0.964 | locus YGR135W, strain pre9, hits give low values 1.01 | locus YGR229C, strain SMI1, hits give low values 0.976 | locus YGR252W, strain gcn5, hits give low values 0.993 | locus YHR013C, strain ard1, hits give low values 0.943 | locus YHR027C, strain rpn1, hits give low values 0.97 | locus YHR079C, strain IRE1 (second series), hits give low values 1 | locus YHR094C, strain hxt1, hits give low values 1 | locus YHR129C, strain ARP1, hits give low values 1 | locus YHR142W, strain chs7, hits give low values 0.958 | locus YHR200W, strain rpn10, hits give low values 1.01 | locus YIL066C, strain RNR3, hits give low values 1.01 | locus YIL073C, strain SPO22, hits give low values 1.04 | locus YIL125W, strain kgd1, hits give low values 1.02 | locus YIR030C, strain dcg1, hits give low values 1 | locus YJL092W, strain hpr5, hits give low values 0.986 | locus YJL095W, strain BCK1 (second series), hits give low values 0.993 | locus YJL095W, strain BCK1, hits give low values 0.999 | locus YJL115W, strain asf1, hits give low values 0.959 | locus YJL129C, strain trk1, hits give low values 0.956 | locus YJL134W, strain LCB3, hits give low values 0.995 | locus YJL154C, strain vps35, hits give low values 0.975 | locus YJL164C, strain tpk1, hits give low values 1 | locus YJL166W, strain qcr8, hits give low values 0.957 | locus YJL168C, strain set2, hits give low values 1.01 | locus YJL187C, strain SWE1 (second series), hits give low values 0.99 | locus YJL187C, strain SWE1, hits give low values 0.982 | locus YJR075W, strain HOC1, hits give low values 0.997 | locus YKL009W, strain mrt4, hits give low values 1.01 | locus YKL068W, hits give low values 1.01 | locus YKL085W, strain MDH1 (second series), hits give low values 1.01 | locus YKL085W, strain MDH1, hits give low values 1.01 | locus YKL160W, strain elf1, hits give low values 0.975 | locus YKR001C, strain vps1, hits give low values 1.01 | locus YKR026C, strain gcn3, hits give low values 0.993 | locus YKR091W, strain srl3, hits give low values 0.974 | locus YLL001W, strain dnm1, hits give low values 0.998 | locus YLL026W, hits give low values 0.983 | locus YLL041C, strain sdh2, hits give low values 1 | locus YLR027C, strain aat2, hits give low values 0.983 | locus YLR039C, strain RIC1, hits give low values 1.02 | locus YLR058C, strain SHM2, hits give low values 1 | locus YLR102C, strain apc9, hits give low values 1.01 | locus YLR221C, strain rsa3, hits give low values 0.997 | locus YLR258W, strain gsy2, hits give low values 0.979 | locus YLR262C, strain YPT6 (second series), hits give low values 0.974 | locus YLR262C, strain YPT6, hits give low values 1.03 | locus YLR268W, strain sec22, hits give low values 1.01 | locus YLR320W, strain mms22, hits give low values 1.01 | locus YLR342W, strain FKS1 (second series), hits give low values 0.986 | locus YLR342W, strain FKS1, hits give low values 1.01 | locus YLR357W, strain rsc2, hits give low values 0.967 | locus YLR370C, strain arc18, hits give low values 0.974 | locus YLR371W, strain rom2, hits give low values 0.996 | locus YLR384C, strain iki3, hits give low values 0.971 | locus YLR418C, strain cdc73, hits give low values 1.03 | locus YML016C, strain PPZ1, hits give low values 1 | locus YML032C, strain rad52, hits give low values 1.01 | locus YML120C, strain ndi1, hits give low values 0.996 | locus YML124C, strain tub3, hits give low values 1.01 | locus YMR058W, strain fet3, hits give low values 0.977 | locus YMR078C, strain ctf18, hits give low values 1.02 | locus YMR125W, strain sto1, hits give low values 0.977 | locus YMR129W, hits give low values 0.981 | locus YMR205C, strain PFK2, hits give low values 0.994 | locus YMR223W, strain ubp8, hits give low values 1 | locus YMR231W, strain pep5, hits give low values 0.99 | locus YMR307W, strain GAS1, hits give low values 1.02 | locus YNL067W, strain RPL9B, hits give low values 1.01 | locus YNL071W, strain lat1, hits give low values 0.999 | locus YNL153C, strain GIM3, hits give low values 1 | locus YNL209W, strain ssb2, hits give low values 0.996 | locus YNL233W, strain BNI4, hits give low values 0.989 | locus YNL248C, strain rpa49, hits give low values 0.946 | locus YNL250W, strain rad50, hits give low values 1.02 | locus YNL271C, strain bni1, hits give low values 1.01 | locus YNL298W, strain CLA4, hits give low values 1.04 | locus YNL307C, strain MCK1, hits give low values 1.03 | locus YNL322C, strain KRE1 (second series), hits give low values 0.971 | locus YNR049C, strain mso1, hits give low values 0.959 | locus YNR052C, strain pop2, hits give low values 0.999 | locus YOL006C, strain TOP1, hits give low values 1.04 | locus YOL012C, strain htz1 0.875 | locus YOL147C, strain pex11, hits give low values 1.01 | locus YOR001W, strain rrp6, hits give low values 1.03 | locus YOR061W, strain CKA2, hits give low values 1.01 | locus YOR069W, strain VPS5, hits give low values 0.999 | locus YOR070C, strain gyp1, hits give low values 0.995 | locus YOR080W, strain dia2, hits give low values 0.973 | locus YOR083W, strain WHI5, hits give low values 0.977 | locus YOR106W, strain vam3, hits give low values 0.956 | locus YOR136W, strain idh2, hits give low values 1.02 | locus YOR144C, strain elg1, hits give low values 1.02 | locus YOR184W, strain ser1, hits give low values 1.02 | locus YOR265W, strain rbl2, hits give low values 0.999 | locus YOR270C, strain vph1, hits give low values 0.965 | locus YOR290C, strain snf2, hits give low values 0.955 | locus YOR316C, strain cot1, hits give low values 1.02 | locus YPL051W, strain arl3, hits give low values 0.98 | locus YPL078C, strain atp4, hits give low values 0.977 | locus YPL106C, strain sse1, hits give low values 0.997 | locus YPL240C, strain hsp82, hits give low values 0.982 | locus YPR119W, strain clb2, hits give low values 1.01 | locus YPR141C, strain kar3, hits give low values 1 | locus YPR163C, strain tif3, hits give low values 1.02 | locus YPR167C, strain met16, hits give low values 0.999 | strain wtn01, hits give low values 1.01
active: locus YBR021W, strain FUR4, hits give low values 0.837
